In the library only some 4.5% were active in any assay of this set; here they are far more common.
PrPC TRFRET = cell surface PrPC inhibition, primary TR-FRET screen. P04156. TR-FRET read-out. inhibition, % at 13.8 µM. 370,000 compounds, 0.43% hits. AID 720596; in the data active = inhibition above about 24%; note: 0% = median of the test wells and 100% = reference compound wells
PrP 5UTR inh = suppresses PrP 5' UTR mRNA reporter expression | AID 488862 | cell-based PrP 5' UTR mRNA reporter, plate reader | 340,000 compounds, 0.35% hits | inhibition, % (test concentration not listed); in the data active = inhibition above about 52%; note: 0 = median of the neutral control wells
BJeLR viability = kills HRASV12-expressing BJeLR cells; BJeLR (HRASV12) viability, CellTiter-Glo ATP luminescence, 48 h; inhibition, % (concentration not given with the values); 300,000 compounds, 0.17% hits; AID 1554; in the data active = inhibition above about 50%
PfHsp40 yeast = restores yeast growth despite PfHsp40 toxicity; S. cerevisiae expressing PfHsp40, growth rescue, ATP luminescence; growth rescue, % at 12.5 µM; 340,000 compounds, 0.68% hits; in the data active = growth rescue above about 28%, passing the limit was not always enough;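 note: yeast W303a lacking pdr1 and pdr3 grown in galactose medium; growth measured after three days at 30 °C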
FBA Mtb inh = Mtb fructose-bisphosphate aldolase inhibition. P9WQA3. purified M. tuberculosis FBA, fluorescence read-out. inhibition, % at 1 µM. 360,000 compounds, 2.3% hits; in the data active = inhibition above about 27%;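 note: 0% = vehicle and 100% = reference inhibitor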
Target sequence (P9WQA3 whole entry, looked up): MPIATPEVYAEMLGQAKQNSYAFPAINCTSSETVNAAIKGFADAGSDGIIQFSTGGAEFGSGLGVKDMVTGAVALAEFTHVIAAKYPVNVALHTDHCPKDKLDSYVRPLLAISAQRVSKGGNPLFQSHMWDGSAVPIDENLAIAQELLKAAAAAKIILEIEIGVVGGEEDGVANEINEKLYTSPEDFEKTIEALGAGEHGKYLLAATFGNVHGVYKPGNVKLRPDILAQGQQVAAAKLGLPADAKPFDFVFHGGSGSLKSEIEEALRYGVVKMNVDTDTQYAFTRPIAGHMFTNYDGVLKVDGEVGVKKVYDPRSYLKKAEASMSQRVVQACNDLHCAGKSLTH
GDH-TPI counter = counter-screen for M. tuberculosis FBA inhibitors: GDH-TPI coupled enzymes; GDH-TPI coupled enzyme counterscreen, NADH absorbance; inhibition, % at 4.8 µM; 360,000 compounds, 1.2% hits; AID 588335; in the data active = inhibition above about 30%;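 note: 0% = DMSO wells and 100% = wells lacking the enzyme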
* marks the source's active call; other numbers are inactive results; . = no result given; + = active, no number; ! = a repeat was not active.

SMILES | PrPC TRFRET | PrP 5UTR inh | BJeLR viability | PfHsp40 yeast | FBA Mtb inh | GDH-TPI counter
CCCCCCC/C=C(\C)[C@@H](O)[C@@H](C)C(=O)N1CCC[C@@H]1C(=O)O | 0 | . | . | . | . | .
O=C1NCC2=C1C(c1ccccc1)Nc1ccccc1N2 (stereo unspecified) | -16 | -6 | 4 | -1 | 6 | 32*
Cc1c(OCC(=O)NCCCN2CCOCC2)ccc2c3c(c(=O)oc12)CCC3 | 5 | -9 | 2 | 0 | 15 | -3
COc1ccccc1N1CCc2c(C)nc3c(OC)cccc3c21 | . | -21 | 0 | -1 | 7 | 46*
O=C(C1CCCN1S(=O)(=O)c1cccs1)N1CCc2ccccc2C1 (stereo unspecified) | -4 | . | . | . | . | .
CC(C)N(C)c1ncnc2c1ncn2[C@H]1CN(Cc2ccc(Cl)cc2)C[C@@H](CO)O1 | 4 | . | . | . | 3 | 4
Cc1cccc(OCC(=O)Nc2ccc3c(c2)C(=O)NC3=O)c1 | -3 | -6 | 9 | 2 | 8 | 12
Cc1cnc(NC(=O)C(C)N2CCN(C)CC2)s1 (stereo unspecified) | -2 | -25 | 1 | -1 | -2 | 1
CCn1cc(/C=C(\NC(=O)c2ccc(OC)cc2)C(=O)N2CCOCC2)c2ccccc21 | 1 | -4 | 6 | -2 | 3 | 38*
C=CCn1c(=NC(=O)c2ccc(S(=O)(=O)N3CCc4ccccc4C3)cc2)sc2cc(S(N)(=O)=O)ccc21 | -5 | -9 | 8 | 0 | 26 | 26
CCCCCCCN(C(=O)CCl)c1cccc(C)c1 | 6 | -24 | 92* | 0 | 3 | -10
CCn1c(SCC(=O)c2ccc(NS(=O)(=O)c3ccccc3)cc2)nnc1-c1cccs1 | -3 | 0 | -6 | 1 | 8 | 34*
CC(C)(C)OC(=O)C(Oc1ccccc1[N+](=O)[O-])C(=O)OC(C)(C)C | -2 | . | . | . | . | .
COC(=O)Cn1c(=NC(=O)c2ccc(OC)cc2)sc2cc(OC)ccc21 | 1 | -3 | 7 | 0 | 11 | 36*
Cc1ccc(S(=O)(=O)N(CC(=O)NCc2cccs2)c2ccccc2)cc1 | 0 | -18 | . | 42* | 1 | -9
CCN(C(=O)CN1C(=O)S/C(=C\c2cccc(Cl)c2)C1=O)C1CCS(=O)(=O)C1 (stereo unspecified) | -1 | -1 | -1 | 1 | -3 | 24
CCC(=O)N1CCN(c2ccc(NC(=S)NC(=O)c3cc4ccccc4o3)cc2)CC1 | -4 | -19 | 6 | 0 | 1 | 0
Cn1c(=O)c2c(nc(N/N=C/c3ccco3)n2C)n(C)c1=O | 3 | -13 | -1 | -1 | 1 | 56*
Cc1c(C(=O)Nc2cccc(Cl)c2)c2ccccn2c1CCc1ccncc1 | 3 | -10 | 3 | 0 | 26 | 23
COc1cccc(CC(=O)OC(C)C(=O)Nc2ncc(Cl)cc2Cl)c1 (stereo unspecified) | 13 | 4 | -7 | 0 | 9 | 2
Oc1ccc(N=Nc2ccccc2)o1 | 12 | -28 | 24 | 288* | -6 | 2
Cc1ccc(S(=O)(=O)c2c(N)n(/N=C/c3ccco3)c3nc4ccccc4nc23)cc1 | -1 | 5 | 9 | 1 | 16 | 23
O=C(O)CC/C(=N\Nc1ccc(S(=O)(=O)N2CCOCC2)cc1[N+](=O)[O-])c1cccs1 | -42 | -3 | 2 | -1 | -16 | 67*
CCC1CCCCN1CCCNC(=O)c1cn(C)c2ccc(S(=O)(=O)N(C)C3CCCCC3)cc2c1=O (stereo unspecified) | -15 | -9 | 5 | 38* | 3 | 7
N#C/C(=C/c1cn(-c2ccccc2)nc1-c1cccc(S(=O)(=O)N2CCCC2)c1)C(=O)NCc1ccco1 | 0 | -22 | 9 | -2 | 0 | 31*
SMILES | PrPC TRFRET | PrP 5UTR inh | BJeLR viability | PfHsp40 yeast | FBA Mtb inh | GDH-TPI counter
O=Cc1ccc([B-](F)(F)F)o1 | 0 | . | . | . | . | .
Cc1ccc(-n2c(CNCc3ccc(F)cc3)nc3ccccc3c2=O)cc1 | 0 | 0 | 2 | 55* | 1 | 2
COc1ccc(-c2ccc(C#N)c(SCC(=O)NCCc3ccccc3)n2)cc1OC | . | -16 | . | -1 | 152* | 13
COC(=O)C1=C(C)N(C)C(=NCc2ccc(OC)cc2)NC1c1ccccc1C(F)(F)F (stereo unspecified) | -14 | . | . | . | . | .
COc1ccccc1[C@@H]1C(c2ccccc2)=NN(c2ccc(Br)cc2)[C@H]1C(=O)N1CCOC1=O | 5 | 7 | . | 0 | 30* | 2
N#C/C(=C\c1ccc[nH]1)C(=O)NC1CC1 | -1 | -5 | 10 | -1 | -4 | 32*
CCN(CC)c1ccc(C=Nc2ccccc2)c(O)c1 | -4 | -1 | -2 | 1 | -2 | 34*
COc1cc(/C=N/NC(=O)C(Cc2c[nH]c3ccccc23)NC(=O)OCC(C)C)cc([N+](=O)[O-])c1O (stereo unspecified) | -20 | -6 | -7 | 1 | -7 | 33*
COc1cccc(-c2cc(C(=O)NCC3CCCO3)c3ccccc3n2)c1 (stereo unspecified) | 2 | -8 | 0 | 0 | -6 | 8
CCC(C)n1ncn(-c2ccc(N3CCN(c4ccc(OCC5COC(Cn6cncn6)(c6ccc(Cl)cc6Cl)O5)cc4)CC3)cc2)c1=O (stereo unspecified) | -3 | 14 | 6 | 181*! | 6 | 1
CCOc1ccc(/C=N/N(C)c2ccccc2)cc1OC | 3 | -126 | -5 | 3 | -1 | 33*
O=C(O)CCCC(=O)N1CCN(c2nc(-c3ccccc3Cl)c3cc(Br)ccc3n2)CC1 | 9 | -11 | 4 | 47* | -2 | 6
O=C(NCc1ccc2c(c1)OCO2)c1ccccc1Cl | 6 | -23 | 3 | -1 | 0 | 9
CN(C)c1ccc(C=c2c3cc([N+](=O)[O-])ccc3n3c2cc(-c2ccccc2)[n+]3C)cc1 | 3 | -20 | . | 5 | -3 | 42*
COC(=O)C1=C(c2ccc(OC(F)(F)F)cc2)C[C@@H]2CC[C@H]1N2C(=O)N1CCC(C)CC1 | 13 | -17 | . | 41* | -2 | 3
COC(=O)CC1=NN(c2nc3ccccc3s2)C(=O)/C1=C/N(C)C | 0 | -33 | 4 | 0 | -2 | 6
CC(=O)c1ccc(OC(=O)CCc2nc3ccccc3s2)cc1 | -2 | -18 | 5 | 2 | 2 | 9
CC(=O)C1=C(O)C(=O)N(c2ccc(O)cc2)C1c1ccc(F)cc1 (stereo unspecified) | -2 | -31 | 3 | -1 | 0 | 11
O=c1[nH]cnc2ncc(-c3ccc(O)cc3)nc12 | -32 | -21 | 6 | 0 | -2 | 29
Cc1ccc(-n2c(SCC(=O)Nc3ccccc3-c3ccccc3)nnc2-c2cccs2)cc1 | 8 | . | . | . | . | .
O=C(O)c1c[nH]c2ccc([N+](=O)[O-])cc2c1=O | -23 | -6 | . | -1 | -3 | 7
CCC1=NN(C(=O)c2ccccc2Br)C(O)(c2ccc(Br)cc2)C1 (stereo unspecified) | 0 | -26 | 9 | 1 | -3 | 1
CC1=NNC(=O)/C1=C\c1cn(-c2ccccc2)nc1-c1cccs1 | 2 | -1 | 56* | -1 | -1 | 16
CSc1ccc(-c2cccc3nncn23)cc1 | -23 | . | . | . | + | 24
Cc1cccc(CN2CCN(C3CN(Cc4cn(Cc5ccc(Cl)cc5)nn4)S(=O)(=O)C3)CC2)c1 (stereo unspecified) | -1 | . | . | . | . | .
c1coc(-c2cc3nc(NC4CCCCC4)ccn3n2)c1 | 7 | . | . | . | 24 | -2

High-throughput results from PubChem BioAssay.
